Measured values taken from PubChem BioAssay AID1852 (Sanford-Burnham Center for Chemical Genomics, 2009).
In all, about 2,500 compounds went through this assay and about 1,100 (44%) were called active.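 How the source made its calls: active means inhibition above 50% at 4 µM in the single-point screen; inactive means inhibition of 50% or less.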 So high a share suggests a set chosen from earlier hits. The list shows a part of the results.

experiment: blockers of TNF-a NF-kB luciferase induction – cell-based, HEK293T NF-kB-Luc, luminescence, selectivity assay for NOD1/NOD2 signaling inhibitor project, primary screen (AID 1852); conditions: TNF-a induced, 14 h, at 4 µM, hits give high values

SMILES | inhibition
N=c1c2c(n(Cc3ccc(Cl)cc3)c3c1CCC3)CCC2 | 12.4% (inactive)
Cc1nonc1C(=O)N/N=C/c1ccc([N+](=O)[O-])o1 | 46% (inactive)
Cn1cc(S(=O)(=O)N2CCc3ccccc32)cc1C(=O)NC(C)(C)C | 38.6% (inactive)
O=C(NC(NNc1ccc([N+](=O)[O-])cc1)(C(F)(F)F)C(F)(F)F)c1ccc(Cl)cc1 | 50.3% (active)
Cc1c(C)c2ccc(OCC(=O)Nc3ccc(N4CCC(C)CC4)cc3)cc2oc1=O | 94.7% (active)
O=C1C(Cl)=C(Nc2ccc(O)cc2)C(=O)c2ccccc21 | 30.4% (inactive)
C=CC[n+]1c(-c2ccc(Cl)cc2Cl)csc1Nc1c(C)n(C)n(-c2ccccc2)c1=O | 28.9% (inactive)
CC1CC(C)CN(C(=O)/C=C/c2ccc([N+](=O)[O-])s2)C1 (stereo not drawn) | 60.4% (active)
CCOC(=O)c1cccc2c1-c1ccccc1/C2=N/O | 48.8% (inactive)
Cc1ccc(-c2nc(NC(=O)c3nn(C)cc3[N+](=O)[O-])sc2C)cc1C | 33.4% (inactive)
Cc1csc2ncnc(N3CCN(C(=S)Nc4ccc(F)cc4F)CC3)c12 | 66.9% (active)
Cc1cc(SCC(=O)OC/C(O)=C(\C#N)c2nc3ccccc3[nH]2)c(C)cc1Br | 59.5% (active)
Cc1ccc(-n2nc3c(=O)n(C(C)C(=O)NCCc4cccs4)nc(C)c3c2C)cc1 (stereo not drawn) | 60.4% (active)
COc1ccc(NS(=O)(=O)c2cccc(NC(=O)c3ccc(S(=O)(=O)N4CCCCCC4)cc3)c2)cc1 | 90.7% (active)
CCCCCCCC[n+]1cccc2c3ccccc3ccc21 | 83.6% (active)
CN(Cc1cccnc1)C(=O)c1cc(COc2ccc3ncccc3c2)on1 | 42.9% (inactive)
CCCCCCCCCn1c2c(c(=N)c3c1CCC3)CCCC2 | 91.2% (active)
O=C(Nc1ccc(F)c([N+](=O)[O-])c1)c1cccs1 | 4.2% (inactive)
Cn1nccc1C(=O)NC1CCCc2c1cnn2-c1ccccc1F (stereo not drawn) | 51.8% (active)
CN(C)c1ccc(C(C(=O)NCc2ccccc2)N(Cc2ccco2)C(=O)c2snc(C(N)=O)c2N)cc1 (stereo not drawn) | 11.8% (inactive)

SMILES | inhibition
CC(=O)c1ccc(N2CCN(S(=O)(=O)c3ccc4c(c3)CC(C)N4C(C)=O)CC2)cc1 (stereo not drawn) | 47.2% (inactive)
Cc1sc2nc(-c3ccccn3)[nH]c(=O)c2c1-c1ccccc1 | 37.1% (inactive)
COc1ccc(CCNc2ncnc3cc(OC)c(OC)cc23)cc1OC | 54.8% (active)
CCN1/C(=C/C(C)=C/c2sc3ccccc3[n+]2CC)Sc2ccccc21 | 71.8% (active)
COc1ccc(NC(=O)c2ccc(-c3ccccc3)cc2)cc1NS(=O)(=O)c1ccc(F)cc1 | 59.9% (active)
O=C(O)CCSc1nnc(-c2ccc3c(c2)OCO3)o1 | 64.7% (active)
Cc1ccc(-c2csc3ncnc(Sc4nnc(CN5CCCCCC5=O)o4)c23)cc1 | 93.2% (active)
CC(C)(C)CC(=O)Nc1ccc(S(=O)(=O)N2CCCC2)cc1 | 15.8% (inactive)
CC(C)C1Nc2c(O)cc(Cl)c([N+](=O)[O-])c2C2C=CCC21 (stereo not drawn) | 74.1% (active)
CC[C@@H](C)[C@H](NC(=O)OC(C)(C)C)c1nnc(S(=O)(=O)Cc2cc(C)ccc2C)o1 | 38.2% (inactive)
O=C(Nc1cccc(Br)c1)c1ccc(Cl)c(S(=O)(=O)N2CCOCC2)c1 | 45.4% (inactive)
Cc1ccc(-c2cc(C(=O)N/N=C/c3ccc([N+](=O)[O-])o3)c3ccccc3n2)o1 | 6.6% (inactive)
Cc1cccc(NC(=O)C2CCN(S(=O)(=O)c3ccc4c(c3)NC(=O)CO4)CC2)c1 | 11.7% (inactive)
O=C(NCc1cccnc1)/C(=C/c1ccc(-c2ccc(Cl)cc2)o1)S(=O)(=O)c1ccccc1 | 85.2% (active)
Cc1c([N+](=O)[O-])c2ccc(O)cc2n1-c1ccccc1 | 60.9% (active)
CC[n+]1c(/C=C2\Sc3ccccc3N2C)ccc2cccc(C)c21 | 70.3% (active)
CC(Sc1nnc2c(n1)[nH]c1ccccc12)C(=O)N(C)C1CCCCC1 (stereo not drawn) | 32.3% (inactive)
Cc1sc2nc(CSc3ccccc3)nc(N3CCC(C(N)=O)CC3)c2c1C | 53.5% (active)
Cc1[nH]n(-c2nc(-c3ccc(Cl)cc3)cs2)c(=O)c1N=Nc1ccc(O)cc1 | 48.4% (inactive)
COc1cccc(C(=O)N/N=C(/c2ccccc2)c2ccccn2)c1 | 62.2% (active)

SMILES | inhibition
COc1ccc(-c2csc(NC(=O)C3=NN(c4ccccc4)C(=O)CC3)n2)cc1 | -64.2% (inactive)
CCN1/C(=C\c2ccc3ccccc3[n+]2CC)Sc2cc(C)ccc21 | 55.6% (active)
CCOc1ccccc1C(=O)N1CCN(C(c2ccccc2)c2ccccc2)CC1 | 22.1% (inactive)
Cc1cccc(-n2[nH]c3c4c(ccc3c2=O)C(=O)c2ccccc2C4=O)c1 | 37.6% (inactive)
O=C(Nc1ccc(Cl)cn1)c1ccc(Br)c(S(=O)(=O)N2CCCCC2)c1 | 39.5% (inactive)
O=C(NCc1cccnc1)/C(=C/c1ccc(-c2cccc(Cl)c2)o1)S(=O)(=O)c1ccccc1 | 99.5% (active)
O=C(Nc1nc(-c2ccccc2)cs1)c1ccccc1NS(=O)(=O)c1ccc(F)cc1 | 91.5% (active)
Cn1c(/C=C/c2ccc(Cl)cc2)c([N+](=O)[O-])c(=O)n(C)c1=O | 18.7% (inactive)
COc1ccc(-c2cc(C(F)(F)F)nc(S(C)(=O)=O)n2)cc1OC | 89.3% (active)
CCn1c(SCC(=O)Nc2nc(-c3ccccc3)cs2)nnc1-c1ccccc1 | 34.3% (inactive)
Cc1cccc(C2=NC(C(F)(F)F)(C(F)(F)F)c3c(n(-c4ccc(F)cc4)c(=O)[nH]c3=O)N2)c1 | -13.7% (inactive)
COc1ccc(Br)cc1/C=C/C(=O)c1ccc(NC(C)=O)cc1 | 94.8% (active)
COc1cccc(-c2coc3c(C)c4oc(=O)c(CCC(=O)O)c(C)c4cc23)c1 | 69.3% (active)
O=C(N/N=C/c1ccccn1)c1ccc(Cl)cc1 | -21.2% (inactive)
Cc1cnc(NC(=O)C2CC(=O)N(c3cccc(Cl)c3)C2)s1 (stereo not drawn) | 92.4% (active)
CC1=C(C(=O)OCc2ccc3c(c2)OCO3)C(c2ccccc2)NC(=O)N1 (stereo not drawn) | 96.6% (active)
O=C(Nc1nc2ccccc2n1Cc1ccc(Cl)cc1)c1ccco1 | 41.5% (inactive)
CCCCn1c(SCC(=O)N2CCN(c3ccccc3)CC2)nc2ccsc2c1=O | 28.9% (inactive)
